# Data as given in PubChem BioAssay (NCI).
# This is part of a sample that, as a whole, favours compounds with a hit. Of some 83,000 tested, about 20% had one in any assay.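 Activity criterion: percent growth below 10, measured after cells in 96-well plates were exposed to a single compound concentration for 48 hours.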 Calls of active or inactive are those of the source.
# Columns and labels:
# Experiment in all cases: NCI-60 one-dose screen, 48 h (100 = growth as untreated, 0 = no growth, -100 = all killed)
# [1] = system: HCT-15 colon; details: 10 µM
# [2] = system: HT29 colon; details: 10 µM
# [3] = system: SNB-75 CNS; details: 10 µM
# [4] = system: SNB-19 CNS; details: 10 µM
# [5] = system: U251 CNS; details: 10 µM
# [6] = system: PC-3 prostate; details: 10 µM
# [7] = system: SK-MEL-5 melanoma; details: 10 µM
# [8] = system: UACC-62 melanoma; details: 10 µM unless noted
# [9] = system: LOX IMVI melanoma; details: 10 µM
# [10] = system: SK-MEL-28 melanoma; details: 10 µM
SMILES,growth [1],growth [2],growth [3],growth [4],growth [5],growth [6],growth [7],growth [8],growth [9],growth [10]
O=C(NN=C1CCCCC1)C(=O)NN=C1CCCCC1,108% (inactive),98.6% (inactive),103% (inactive),110% (inactive),107% (inactive),89% (inactive),99.9% (inactive),109% (inactive),113% (inactive),100% (inactive)
Nc1ccc(N=Nc2ccc(S(=O)(=O)O)cc2)c2ccccc12,99.9% (inactive),107% (inactive),81.6% (inactive),106% (inactive),98.9% (inactive),87.4% (inactive),94.4% (inactive),90.7% (inactive),100% (inactive),103% (inactive)
CCCC1(c2ccccc2)NC(=O)NC1=O (stereo not given),108% (inactive),111% (inactive),86.5% (inactive),105% (inactive),113% (inactive),99% (inactive),99.3% (inactive),97.4% (inactive),105% (inactive),104% (inactive)
Nc1ccc(C(=O)c2ccc(N)c(Br)c2)cc1Br,18% (inactive),-14.2% (active),-5.35% (active),33.4% (inactive),18.2% (inactive),22.4% (inactive),8.91% (active),28.7% (inactive),12.9% (inactive),45% (inactive)
COC(=O)c1cccc(Br)c1,101% (inactive),115% (inactive),96.5% (inactive),107% (inactive),109% (inactive),86.4% (inactive),106% (inactive),97.2% (inactive),108% (inactive),118% (inactive)
CC1CC(O)CC(C)(C)C1 (stereo not given),100% (inactive),99.9% (inactive),94% (inactive),104% (inactive),101% (inactive),94.8% (inactive),104% (inactive),92.4% (inactive),102% (inactive),112% (inactive)
O=[N+]([O-])c1ccc(N=Nc2ccccc2)cc1,100% (inactive),92.2% (inactive),88.5% (inactive),96.7% (inactive),90.5% (inactive),83.5% (inactive),99% (inactive),91.4% (inactive),92% (inactive),99.3% (inactive)
COCCCC/C(=N\OCCN)c1ccc(C(F)(F)F)cc1,103% (inactive),96% (inactive),79.9% (inactive),100% (inactive),97.4% (inactive),79.8% (inactive),99.6% (inactive),97.5% (inactive),94.8% (inactive),117% (inactive)
CCCC[P+](c1ccccc1)(c1ccccc1)c1ccccc1,99.5% (inactive),40.9% (inactive),53.5% (inactive),55.3% (inactive),30.1% (inactive),26.8% (inactive),16.1% (inactive),44.3% (inactive),41% (inactive),69.1% (inactive)
CC1(C(N)=O)CCC(C(=O)O)C1(C)C (stereo not given),96.4% (inactive),104% (inactive),92.4% (inactive),99% (inactive),98.2% (inactive),98.1% (inactive),98% (inactive),87% (inactive),104% (inactive),103% (inactive)
C=CCNc1nnc(C)s1,104% (inactive),116% (inactive),102% (inactive),109% (inactive),107% (inactive),89.6% (inactive),107% (inactive),97.1% (inactive),97.8% (inactive),104% (inactive)
Cc1ccc(/C(C#N)=C/c2ccc3c(c2)OCO3)cc1,69.5% (inactive),37.1% (inactive),67.8% (inactive),88.4% (inactive),63.2% (inactive),81.9% (inactive),58.6% (inactive),73.5% (inactive),74.9% (inactive),81.4% (inactive)
CC(C)OC(C(=O)O)c1ccccc1 (stereo not given),97.8% (inactive),109% (inactive),78.2% (inactive),99.5% (inactive),111% (inactive),82.9% (inactive),105% (inactive),97.1% (inactive),88.5% (inactive),102% (inactive)
O=C(CCl)N1CCN(C/C=C/c2ccccc2)CC1,86.3% (inactive),79.2% (inactive),92.6% (inactive),95.2% (inactive),90.7% (inactive),89% (inactive),86.6% (inactive),76.6% (inactive),2.58% (active),94.4% (inactive)
N#Cc1ccc(NC(=O)Nc2cccc(C#N)c2)cc1,67.4% (inactive),97.3% (inactive),97.8% (inactive),103% (inactive),91.8% (inactive),57.3% (inactive),81.8% (inactive),93.7% (inactive),91.6% (inactive),108% (inactive)
Cc1ccc(S(=O)(=O)O)c(C)c1,104% (inactive),103% (inactive),82.8% (inactive),109% (inactive),97.1% (inactive),99.1% (inactive),105% (inactive),120% (inactive),95.3% (inactive),106% (inactive)
O=c1cc(-c2ccccc2)nc2cc(-c3ccco3)[nH]n12,67.8% (inactive),102% (inactive),79.4% (inactive),95.8% (inactive),90.5% (inactive),78.7% (inactive),83.1% (inactive),67.8% (inactive),86.1% (inactive),88.6% (inactive)

SMILES,growth [1],growth [2],growth [3],growth [4],growth [5],growth [6],growth [7],growth [8],growth [9],growth [10]
O=C(O)CCC(=O)OC(C1CO1)C(OC(=O)CCC(=O)O)C1CO1 (stereo not given),97.9% (inactive),100% (inactive),94.7% (inactive),111% (inactive),95.7% (inactive),96.3% (inactive),98.8% (inactive),111% (inactive),97.1% (inactive),110% (inactive)
Cc1cccc(C(=O)N(C(C)C)C(C)C)c1,96.7% (inactive),92.8% (inactive),95% (inactive),99.6% (inactive),92.5% (inactive),92.8% (inactive),95.3% (inactive),96.5% (inactive),96.1% (inactive),103% (inactive)
Cc1cc(=O)[nH]c(NN=C2CCCC2)n1,106% (inactive),107% (inactive),89.1% (inactive),108% (inactive),120% (inactive),80.7% (inactive),115% (inactive),100% (inactive),110% (inactive),113% (inactive)
CCCC(C)OCC(=O)O (stereo not given),104% (inactive),109% (inactive),85.8% (inactive),100% (inactive),93.5% (inactive),98.4% (inactive),99.8% (inactive),110% (inactive),99.1% (inactive),97.9% (inactive)
NC(N)=Nc1cc2ccccc2c2ccccc12,85.7% (inactive),65.3% (inactive),57% (inactive),82.2% (inactive),79.4% (inactive),61.5% (inactive),85.9% (inactive),75% (inactive),74.9% (inactive),88.3% (inactive)
CCCCCCCCCCCCCCCCC1CC(=O)OC1=O (stereo not given),107% (inactive),109% (inactive),101% (inactive),105% (inactive),96.4% (inactive),98.9% (inactive),103% (inactive),102% (inactive),103% (inactive),105% (inactive)
Oc1ccccc1-c1nnco1,100% (inactive),97.5% (inactive),45.5% (inactive),93.2% (inactive),82.9% (inactive),91.8% (inactive),102% (inactive),89.9% (inactive),87.7% (inactive),101% (inactive)
CCOC(=O)c1ccc(Nc2sc(C(=O)c3cccc([N+](=O)[O-])c3)c(N)c2C#N)cc1,32.3% (inactive),8.29% (active),-6.96% (active),48.8% (inactive),11.5% (inactive),31.1% (inactive),10.9% (inactive),28.6% (inactive),39.5% (inactive),63.1% (inactive)
O=C(/C=C/C(=O)c1ccccc1)c1ccccc1,79.2% (inactive),100% (inactive),104% (inactive),109% (inactive),93.6% (inactive),125% (inactive),105% (inactive),93.4% (inactive),92.1% (inactive),117% (inactive)
COc1ccccc1N=Nc1c(O)ccc2cc(S(=O)(=O)O)ccc12,107% (inactive),96.7% (inactive),69.6% (inactive),100% (inactive),99.5% (inactive),92.6% (inactive),103% (inactive),100% (inactive),100% (inactive),111% (inactive)
CC(C)CCOC(=O)c1ccccc1,111% (inactive),108% (inactive),95.6% (inactive),105% (inactive),97.5% (inactive),97.9% (inactive),105% (inactive),104% (inactive),101% (inactive),103% (inactive)
CNS(=O)(=O)c1ccc(Cl)c(Cl)c1,99.9% (inactive),106% (inactive),87.8% (inactive),106% (inactive),99.3% (inactive),113% (inactive),96.7% (inactive),86.6% (inactive),102% (inactive),119% (inactive)
CCOC(=O)CCCC(=O)OCC,104% (inactive),110% (inactive),87.8% (inactive),106% (inactive),99.9% (inactive),100% (inactive),106% (inactive),102% (inactive),98.9% (inactive),109% (inactive)
CCCCOC(=O)c1ccc(C(C)C)cc1,101% (inactive),94.9% (inactive),84.3% (inactive),105% (inactive),93.8% (inactive),84.7% (inactive),106% (inactive),103% (inactive),96.7% (inactive),111% (inactive)
COCCOC(=O)c1ccc(C(C)C)cc1,99.5% (inactive),91.9% (inactive),86.9% (inactive),106% (inactive),98.8% (inactive),82.9% (inactive),103% (inactive),99.4% (inactive),95.7% (inactive),110% (inactive)
Cc1ccccc1N=C(c1ccccc1)C1C(=O)c2ccccc2C1=O,58.7% (inactive),75.9% (inactive),90% (inactive),97.1% (inactive),87.7% (inactive),59.8% (inactive),-0.209% (active),63.1% (inactive),85.9% (inactive),89.4% (inactive)
O=C1c2ccccc2C(=O)c2c1ccc(C(=O)O)c2[N+](=O)[O-],105% (inactive),93.8% (inactive),91.2% (inactive),109% (inactive),99.6% (inactive),94.8% (inactive),109% (inactive),106% (inactive),88.4% (inactive),101% (inactive)
